Experimental data: PubChem BioAssay AID651994 (Sanford-Burnham Center for Chemical Genomics, 2013)
The campaign covered roughly 2,500 compounds. About 790 (32%) were called active.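 How the source made its calls: active means mean cytotoxicity at 5 µM above about 25% (limit read from the data); inactive means the rest.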 Only a sample is shown.

Assay: cytotoxicity in Sufu-KO-LIGHT cells, confirmation, cytotoxicity control for Gli-SUFU antagonist project, cell-based, ATP luminescence, single concentration (AID 651994);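 further: cells exposed to compound overnight for roughly 16 to 18 hours; plate controls were DMSO wells with cells for no effect and medium without cells for full effect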
Details: at 5 µM, hits give high values

**Q.** For `Cc1cc(C(=O)CSc2nc(N)cc(=O)[nH]2)c(C)n1-c1cccc(F)c1`, which cytotoxicity is on record?
**A.** 34.2% (active)

**Q.** For `CC(=O)OCCC(C)C`, which cytotoxicity is on record?
**A.** -7.84% (inactive)

**Q.** Which cytotoxicity does the source give for `COc1ccc(NS(=O)(=O)c2ccc(N3CCN(CCO)CC3)c([N+](=O)[O-])c2)cc1` here?
**A.** 16.4% (inactive)

**Q.** For `Cc1ccc(O)c(NC(=O)COc2cc(C)ccc2C)c1`, which cytotoxicity is on record?
**A.** -3.46% (inactive)

**Q.** With `c1c2c(cc3sc(N4CCCCC4)nc13)OCCO2` as the compound, how does the cytotoxicity read?
**A.** 51.8% (active)

**Q.** With `CCN(CCO)C(=S)Nc1cc(C(=O)OC)ccc1C(=O)OC` as the compound, how does the cytotoxicity read?
**A.** 18.2% (inactive)

**Q.** Which cytotoxicity does the source give for `Cc1ccccc1C(=O)NC(=S)Nc1ccc(N2CCN(C(=O)c3ccccc3)CC2)cc1` here?
**A.** 32.2% (active)

**Q.** With `Cc1c(Cl)c([N+](=O)[O-])nn1Cc1ccc(C(=O)N/N=C\c2cc(Cl)ccc2O)o1` as the compound, how does the cytotoxicity read?
**A.** 29% (active)

**Q.** Which cytotoxicity does the source give for `Cc1onc(-c2ccccc2)c1C(=O)Nc1ccccc1C#N` here?
**A.** 7.65% (inactive)

**Q.** Which cytotoxicity does the source give for `Cc1cc(NC(=O)c2cccc(N3C(=O)CCC3=O)c2)no1` here?
**A.** 8.93% (inactive)

**Q.** For `CCOc1ccc(-n2c(O)c(/C=N/c3ccnn3Cc3ccncc3)c3ccccc3c2=O)cc1`, which cytotoxicity is on record?
**A.** 23.8% (inactive)

**Q.** With `Cc1nonc1C1CCCN1C(=O)c1cc(COc2cccc(C(F)(F)F)c2)on1` (configuration not stated) as the compound, how does the cytotoxicity read?
**A.** 29.3% (active)

**Q.** With `COc1cc(C(=O)OC(C)C(=O)NCC2CCCCC2)cc(NC(=O)c2ccco2)c1OC` (configuration not stated) as the compound, how does the cytotoxicity read?
**A.** -2.91% (inactive)

**Q.** For `CCOC(=O)c1cnc(-n2nc(C)cc2C)nc1NNc1cc(C)nc(-c2ccccc2)n1`, which cytotoxicity is on record?
**A.** 24% (inactive)

**Q.** With `O=C(Nc1nc2ccc([N+](=O)[O-])cc2s1)c1ccc(S(=O)(=O)N2CCCc3ccccc32)cc1` as the compound, how does the cytotoxicity read?
**A.** 23.2% (inactive)

**Q.** With `CC(C)(CNC(=O)c1ccc(Cl)c(S(=O)(=O)N2CCc3ccccc3C2)c1)N1CCOCC1` as the compound, how does the cytotoxicity read?
**A.** 17.5% (inactive)

**Q.** With `O=[N+]([O-])c1ccc(N2CCN(CC(O)COc3ccccc3)CC2)cc1` (configuration not stated) as the compound, how does the cytotoxicity read?
**A.** 30.6% (active)

**Q.** Which cytotoxicity does the source give for `C=CCOC(=O)C1=C[C@@H](c2ccc3c(c2)OCO3)C[C@@H](OCCCCO)O1` here?
**A.** 2.89% (inactive)

**Q.** With `CN(NC(=O)c1ccccc1F)c1nc(C(F)(F)F)nc2ccccc12` as the compound, how does the cytotoxicity read?
**A.** 56.2% (active)

**Q.** For `C=CCNC(=S)/N=c1/ccccn1Cc1ccccc1`, which cytotoxicity is on record?
**A.** 22.1% (inactive)

**Q.** With `COC(=O)Cc1[nH]n(-c2nc3ccccc3s2)c(=O)c1C(C)=Nc1ccc(OC)cc1` as the compound, how does the cytotoxicity read?
**A.** 15.6% (inactive)

**Q.** Which cytotoxicity does the source give for `CCCOc1ccc(Cc2c(Cl)nc(SC)nc2NC)cc1` here?
**A.** 31.8% (active)

**Q.** For `COc1ccccc1CCNC(=O)C(=O)NCCC1CCCCN1S(=O)(=O)c1cccs1` (configuration not stated), which cytotoxicity is on record?
**A.** 20.7% (inactive)

**Q.** For `CC(C)OCC(O)CN1CCN(C(c2ccccc2)c2ccccc2)CC1` (configuration not stated), which cytotoxicity is on record?
**A.** 16.3% (inactive)

**Q.** Which cytotoxicity does the source give for `Cc1cc(C)c(SCCc2ccncc2)c(C)c1` here?
**A.** 29.5% (active)

**Q.** For `CCCc1nc(N)nc2c1C(=O)CC(C)(C)C2`, which cytotoxicity is on record?
**A.** 5.9% (inactive)

**Q.** With `CC(C)Oc1ccc(/C=N/NC(=O)c2nnn(-c3nonc3N)c2CN(C)C2CCCCC2)cc1` as the compound, how does the cytotoxicity read?
**A.** 9.64% (inactive)

**Q.** Which cytotoxicity does the source give for `CCc1c(C)nc2cc(C)[nH]n2c1=O` here?
**A.** 10.3% (inactive)

**Q.** For `O=C(Nc1cc2c3c(c1)C1CCCC1CN3CC1CCCC21)c1ccc([N+](=O)[O-])cc1` (configuration not stated), which cytotoxicity is on record?
**A.** 29.3% (active)

**Q.** With `Cc1ccc(-c2nc3c(cnn3-c3ccccc3)c(=O)o2)cc1` as the compound, how does the cytotoxicity read?
**A.** 8.43% (inactive)

**Q.** With `N#Cc1ccc(C(=O)Nc2nc(-c3cccs3)c(C(=O)C(F)(F)F)s2)cc1` as the compound, how does the cytotoxicity read?
**A.** 32.7% (active)

**Q.** For `COc1cccc2cc(C(N)=O)/c(=N\NC(=O)c3ccccc3)oc12`, which cytotoxicity is on record?
**A.** 19.1% (inactive)

**Q.** For `CCC1CCCCN1CCCNC(=O)Cn1nc(-c2ccccc2)ccc1=O` (configuration not stated), which cytotoxicity is on record?
**A.** 20.3% (inactive)

**Q.** With `O=C(C[C@H]1C/C=C\C[C@@H](NC(=O)OCC2c3ccccc3-c3ccccc32)C(=O)O[C@@H](c2ccccc2)CNC1=O)N[C@H](CO)Cc1ccccc1` as the compound, how does the cytotoxicity read?
**A.** 18.6% (inactive)

**Q.** Which cytotoxicity does the source give for `CSc1ncccc1C(=O)Nc1nc2ccc(F)cc2s1` here?
**A.** 28.1% (active)

**Q.** Which cytotoxicity does the source give for `CC(=O)Nc1cccc(OCC(=O)/C=C2\N(C)c3ccccc3C2(C)C)c1` here?
**A.** 23.9% (inactive)

**Q.** For `COc1ccc(Cn2c(-c3ccc(Cl)cc3)c[n+]3ccccc23)cc1`, which cytotoxicity is on record?
**A.** 15.3% (inactive)

**Q.** For `CCOc1ccc(-n2c(O)c(/C=N/Nc3nc(C)cc(C)n3)c3ccccc3c2=O)cc1`, which cytotoxicity is on record?
**A.** 17.6% (inactive)

**Q.** With `COc1ccccc1CNC(=O)C1CCN(c2nc3ccccc3o2)CC1` as the compound, how does the cytotoxicity read?
**A.** 17.9% (inactive)

**Q.** Which cytotoxicity does the source give for `O=C1/C(=C\c2cccnc2)CN(Cc2ccccc2)C/C1=C\c1cccnc1` here?
**A.** 10.1% (inactive)

**Q.** Which cytotoxicity does the source give for `Cc1ccc(S(=O)(=O)N(Cc2cc3ccccc3[nH]c2=O)CC2CCCO2)cc1` (configuration not stated) here?
**A.** 5.2% (inactive)

**Q.** Which cytotoxicity does the source give for `Cc1ccc(S(=O)(=O)N2C[C@@H]3CCCC[C@@H]3[C@@H](C)[C@H]2c2cn(Cc3ccccc3)c3ccc(F)cc23)cc1` here?
**A.** 7.61% (inactive)

**Q.** Which cytotoxicity does the source give for `O=C(NCCOCc1ccc(Cl)cc1)c1ncn[nH]1` here?
**A.** 18.8% (inactive)

**Q.** For `CC(C)c1ccc(OCC(O)CN2CCN(c3ccccn3)CC2)cc1` (configuration not stated), which cytotoxicity is on record?
**A.** 9.73% (inactive)

**Q.** With `Cc1cc2[nH]ncc2cc1NC(=S)NC(=O)c1ccccc1` as the compound, how does the cytotoxicity read?
**A.** 2.37% (inactive)

**Q.** With `C=CCC1(CC=C)CCCN1C(=O)c1cc(COc2ccc(-n3cncn3)cc2)on1` as the compound, how does the cytotoxicity read?
**A.** 36.4% (active)

**Q.** For `CN(c1ccc2nc3ccccc3c(=O)n2n1)C1CCCCC1`, which cytotoxicity is on record?
**A.** 84.2% (active)

**Q.** For `CCCCNc1nc2c(c(=O)n(C)c(=O)n2C)n1Cc1cccc(OC)c1`, which cytotoxicity is on record?
**A.** 44.5% (active)

**Q.** With `CC(=O)c1c(C)[nH]c(C(=O)OCC(=O)Nc2sc3c(c2C#N)CCCC3)c1C` as the compound, how does the cytotoxicity read?
**A.** 17.2% (inactive)

**Q.** For `O=C(O)c1ccc(N/N=C/c2ccc3ncccc3c2)cc1`, which cytotoxicity is on record?
**A.** 22.3% (inactive)

**Q.** For `O=C(NC1CCN(C(=S)Nc2ccc(Cl)cc2)CC1)C1CCCCC1`, which cytotoxicity is on record?
**A.** 2.7% (inactive)

**Q.** For `Cc1ccc(NC(=S)Nc2ccc(F)cc2)cc1`, which cytotoxicity is on record?
**A.** 25.1% (active)

**Q.** For `CCOc1cccc(/C=N/NC(=S)NCCN2CCOCC2)c1O`, which cytotoxicity is on record?
**A.** 20.7% (inactive)

**Q.** Which cytotoxicity does the source give for `C/C(=N\NC(=O)Cc1ccc(Cl)cc1)c1ccccn1` here?
**A.** 38.9% (active)

**Q.** Which cytotoxicity does the source give for `CN(C)C(CNC(=O)Cc1ccc([N+](=O)[O-])cc1)c1ccccc1` (configuration not stated) here?
**A.** 15.4% (inactive)

**Q.** For `COc1ccc(NC(=O)[C@H](NC(=O)[C@@H]2Cc3ccccc3CN2)c2ccccc2)cc1`, which cytotoxicity is on record?
**A.** 6.92% (inactive)

**Q.** For `O=c1c2ccccc2nc2n1C(CSCc1cccc(C(F)(F)F)c1)CS2` (configuration not stated), which cytotoxicity is on record?
**A.** 34.2% (active)

**Q.** Which cytotoxicity does the source give for `Cc1ccc(C(=O)C[n+]2cc(-c3ccccc3)n3c2CCCCC3)cc1` here?
**A.** 38.4% (active)

**Q.** Which cytotoxicity does the source give for `CN1C(CC(=O)Nc2ccc(Br)cc2)c2ccccc2CC1(C)C` (configuration not stated) here?
**A.** 15.7% (inactive)

**Q.** For `CCOC(=O)c1cnc(Nc2nc3ccccc3o2)nc1CSC(=S)N1CCCCC1`, which cytotoxicity is on record?
**A.** 20.4% (inactive)

**Q.** For `O=C(Nc1ccnn1C1CCN(C/C=C/c2ccc(F)cc2)CC1)C1CCCC1`, which cytotoxicity is on record?
**A.** 2.29% (inactive)

**Q.** For `NC(N)=Nc1nc(-c2ccccc2)c2cc(Cl)ccc2n1`, which cytotoxicity is on record?
**A.** 27.1% (active)

**Q.** With `COc1ccc(OC)c(Cc2cnc3nc(N)nc(N)c3c2C)c1` as the compound, how does the cytotoxicity read?
**A.** 15.7% (inactive)

**Q.** With `CCN(CC)CCNC(=O)c1ccc(NC(=O)c2cc(-c3ccncc3)nc3ccccc23)cc1` as the compound, how does the cytotoxicity read?
**A.** 16.3% (inactive)

**Q.** For `CC(C)(C)c1ccc(Oc2ccc(N)cc2)cc1`, which cytotoxicity is on record?
**A.** 18.4% (inactive)

**Q.** For `COC(=O)c1ccccc1NC(=O)C1(S(=O)(=O)c2ccc(Cl)cc2)CC1`, which cytotoxicity is on record?
**A.** -1.28% (inactive)

**Q.** Which cytotoxicity does the source give for `CC1(C)CC2CC(C)(CN2c2ncnc3ccc(Br)cc23)C1` (configuration not stated) here?
**A.** 38.5% (active)

**Q.** Which cytotoxicity does the source give for `COc1cccc(-n2cc(C(=O)O)c3ccccc3c2=O)c1` here?
**A.** 25.1% (active)

**Q.** For `COc1ccc2c(C)cc3nnnn3c2c1`, which cytotoxicity is on record?
**A.** 27% (active)

**Q.** For `Cn1c(=O)c2c(nc(NCCc3ccccc3)n2Cc2ccccc2)n(C)c1=O`, which cytotoxicity is on record?
**A.** 34.7% (active)

**Q.** Which cytotoxicity does the source give for `O=C(CN1CCN(S(=O)(=O)c2cc(Cl)ccc2Cl)CC1)c1ccc(O)c(O)c1` here?
**A.** 14.6% (inactive)

**Q.** With `Cc1cccc(NS(=O)(=O)c2ccc(-c3cnc(C4CC4)o3)cc2)c1` as the compound, how does the cytotoxicity read?
**A.** 54.4% (active)

**Q.** For `Cc1ccc(-c2nc(CSCC(=O)NC3CCN(Cc4ccccc4)CC3)c(C)o2)cc1`, which cytotoxicity is on record?
**A.** 12% (inactive)

**Q.** For `CCN(CC)S(=O)(=O)c1ccc(Cl)c(C(=O)NC(C)C(c2cccs2)N2CCCC2)c1` (configuration not stated), which cytotoxicity is on record?
**A.** 13.4% (inactive)

**Q.** For `COc1ccc2nc(SCC(=O)Nc3c(C)cc(C)cc3C)[nH]c2c1`, which cytotoxicity is on record?
**A.** 11.7% (inactive)

**Q.** Which cytotoxicity does the source give for `COc1ccc(/C=N/N=C2/C(=O)Nc3ccccc32)cc1O` here?
**A.** -0.38% (inactive)

**Q.** With `CC1CC2=C(CC1/C=N/NC(N)=S)C(C)(C)CCC2` (configuration not stated) as the compound, how does the cytotoxicity read?
**A.** 11.9% (inactive)
